About 79,000 compounds went through this panel and 15% of them were active in at least one assay; those are over-represented in the sample as a whole. Activity calls are given as the source filed them. Cut-off read from the data, not from the text of the source: active = growth inhibition above about 70%; inactive = the rest.
Key:
[1] = NCI Yeast Anticancer Drug Screen. Data for the rad52 strain (AID 147);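 note: 0% = growth of vehicle-treated control cultures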; conditions: S. cerevisiae rad52 mutant growth inhibition, active compounds read high
Method in brief: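 Yeast strain carrying a DNA damage repair alteration was exposed to test compounds. Growth inhibition was measured relative to vehicle-treated controls.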

[2] = NCI Yeast Anticancer Drug Screen. Data for the wt1 strain (AID 149);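 note: 0% = growth of vehicle-treated wt1 cultures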; conditions: S. cerevisiae wt1 strain (SPY 50644) growth inhibition, active compounds read high
Method in brief: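 Measured: growth of wt1 yeast under compound versus vehicle treatment, reported as inhibition.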

[3] = NCI Yeast Anticancer Drug Screen. Data for the rad50EPP+ strain (AID 151);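 note: 0% = growth of vehicle-treated control cultures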; conditions: S. cerevisiae rad50 mutant strain, active compounds read high
Method in brief: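 Yeast strain carrying rad50 alteration (rad50EPP+) exposed to compounds; growth inhibition measured relative to vehicle-treated controls.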

[4] = NCI Yeast Anticancer Drug Screen. Data for the mgt1 strain (AID 153); conditions: S. cerevisiae mgt1 mutant growth inhibition, active compounds read high
Method in brief: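 Yeast mgt1 strain (DNA repair/cell-cycle alteration panel) exposed to compounds; growth inhibition measured relative to vehicle-treated controls.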

[5] = NCI Yeast Anticancer Drug Screen. Data for the rad50 strain (AID 155);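 note: 0% = growth of vehicle-only cultures of the same strain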; conditions: S. cerevisiae rad50 strain growth inhibition, active compounds read high
Method in brief: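 Growth of the mutant yeast was measured after compound exposure and referenced to vehicle-treated cultures.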

[6] = NCI Yeast Anticancer Drug Screen. Data for the mec2-1 strain (AID 157); conditions: S. cerevisiae mec2-1 strain, active compounds read high
Method in brief: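 mec2-1 yeast strain, carrying an alteration in DNA damage repair or cell cycle control, was exposed to compounds; growth inhibition was measured relative to vehicle-treated controls.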

[7] = NCI Yeast Anticancer Drug Screen. Data for the sgs1 mgt1 strain (AID 161);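 note: 0% = growth of cultures given vehicle only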; conditions: S. cerevisiae sgs1 mgt1 strain, active compounds read high
Method in brief: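 Percent growth inhibition was derived by comparing compound-exposed mutant yeast with vehicle-exposed cultures. The strain carries alterations in DNA damage repair.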

[8] = NCI Yeast Anticancer Drug Screen. Data for the cln2 rad14 strain (AID 165);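 note: 0% = growth equal to vehicle treated cultures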; conditions: S. cerevisiae cln2 rad14 strain, active compounds read high
Method in brief: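 Yeast carrying cln2 and rad14 alterations (cell cycle control and DNA damage repair) were exposed to compounds. Growth inhibition was measured against vehicle-treated controls.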

[9] = NCI Yeast Anticancer Drug Screen. Data for the bub3 strain (AID 167); conditions: S. cerevisiae bub3 mutant strain, active compounds read high
Method in brief: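 Whole-cell yeast assay. The mutant strain was incubated with compounds, and growth inhibition was determined by comparison with vehicle-treated cells.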

[10] = NCI Yeast Anticancer Drug Screen. Data for the wt2 strain (AID 169);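 note: 0% = growth of vehicle-treated yeast cultures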; conditions: S. cerevisiae wt2 strain growth inhibition, active compounds read high
Method in brief: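 Yeast cells were exposed to test compounds, and growth inhibition was measured relative to vehicle-treated controls.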

[11] = NCI Yeast Anticancer Drug Screen. Data for the mlh1 strain (AID 171);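 note: 0% = growth of vehicle-treated control cultures of the same strain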; conditions: S. cerevisiae mlh1 strain growth inhibition, active compounds read high
Method in brief: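 Yeast carrying a defined genetic alteration in DNA damage repair or cell cycle control were exposed to test compounds. Growth inhibition was measured relative to vehicle-treated controls.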

[12] = NCI Yeast Anticancer Drug Screen. Data for the sgs1 strain (AID 173);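 note: 0% = growth of vehicle-only control cultures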; conditions: S. cerevisiae sgs1 mutant, active compounds read high
Method in brief: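 Yeast mutant strains carrying defined defects in DNA damage repair or cell cycle control were exposed to test compounds. Growth inhibition was scored against vehicle-treated controls.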

[13] = NCI Yeast Anticancer Drug Screen. Data for the mlh1 rad18 strain (AID 175); conditions: S. cerevisiae mlh1 rad18 strain growth inhibition, active compounds read high
Method in brief: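 Growth inhibition of the yeast strain was measured after compound exposure and expressed relative to vehicle-treated controls. The strain carries defined defects in DNA damage repair.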

[14] = NCI Yeast Anticancer Drug Screen. Data for the rad14 strain (AID 159);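 note: 0% = growth of vehicle-treated control cultures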; conditions: S. cerevisiae rad14 strain growth inhibition, active compounds read high
Method in brief: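 Here, inhibition of yeast growth was measured after compound exposure, using a strain with a genetic defect in DNA damage repair and vehicle-treated cultures as the reference.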

[15] = NCI Yeast Anticancer Drug Screen. Data for the CLN2oe strain (AID 163);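 note: 0% = growth of vehicle-only control cultures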; conditions: S. cerevisiae CLN2oe strain, active compounds read high
Method in brief: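 Yeast cells carrying a defined cell-cycle control alteration were exposed to test compounds. Growth inhibition was scored against vehicle-treated control cultures.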

[16] = NCI Yeast Anticancer Drug Screen. Data for the rad18 strain (AID 177); conditions: S. cerevisiae rad18 mutant growth inhibition, active compounds read high
Method in brief: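 Yeast carrying a defined DNA damage repair alteration were exposed to compounds. Growth inhibition was expressed relative to vehicle-treated controls.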

[17] = at 5.0 µM (retest, dose inferred, filed as 0.5)
[18] = at 50.0 µM (retest, dose inferred, filed as 5.0)

Measured: growth inhibition

OCC(Cn1cncn1)(c1ccc(F)cc1F)n1cncn1 (stereo not drawn)
active: [3]; at 11.0 µM 86% | [3]; at 33.0 µM 92% | [3]; at 100.0 µM 94% | [5]; [18] 77% | [7]; [18] 78% | [8]; [18] 81% | [9]; [18] 84% | [9]; at 50.0 µM 71% | [12]; at 11.0 µM 72% | [12]; at 33.0 µM 72% | [12]; at 100.0 µM 70% | [13]; [18] 86%
inactive: [1]; at 1.2 µM 35% | [1]; at 3.7 µM 57% | [1]; at 11.0 µM 63% | [1]; at 33.0 µM 66% | [1]; at 100.0 µM 65% | [2]; at 1.2 µM 13% | [2]; at 3.7 µM 40% | [2]; at 11.0 µM 45% | [2]; at 33.0 µM 43% | [2]; at 100.0 µM 42% | [3]; at 1.2 µM 2% | [3]; at 3.7 µM 28% | [4]; at 1.2 µM 33% | [4]; at 3.7 µM 62% | [4]; at 11.0 µM 65% | [4]; at 33.0 µM 66% | [4]; at 100.0 µM 65% | [5]; at 1.2 µM 34% | [5]; at 3.7 µM 54% | [5]; [17] 55% | [5]; at 11.0 µM 59% | [5]; at 33.0 µM 59% | [5]; at 50.0 µM 61.8% | [5]; at 100.0 µM 60% | [6]; at 1.2 µM 27% | [6]; at 3.7 µM 45% | [6]; [17] 41% | [6]; at 11.0 µM 53% | [6]; at 33.0 µM 53% | [6]; [18] 61% | [6]; at 50.0 µM 44.2% | [6]; at 100.0 µM 52% | [7]; [17] 67% | [7]; at 50.0 µM 68.2% | [8]; [17] 22% | [8]; at 50.0 µM 63% | [9]; at 1.2 µM 27% | [9]; at 3.7 µM 54% | [9]; [17] 14% | [9]; at 11.0 µM 69% | [9]; at 33.0 µM 69% | [9]; at 100.0 µM 66% | [10]; at 1.2 µM 31% | [10]; at 3.7 µM 57% | [10]; at 11.0 µM 64% | [10]; at 33.0 µM 61% | [10]; at 100.0 µM 57% | [11]; at 1.2 µM 22% | [11]; at 3.7 µM 47% | [11]; at 11.0 µM 53% | [11]; at 33.0 µM 53% | [11]; at 100.0 µM 50% | [12]; at 1.2 µM 48% | [12]; at 3.7 µM 67% | [13]; [17] 31% | [13]; at 50.0 µM 57.5%

CCN(CC)CCNc1ccc([N+](=O)[O-])c2nc3ccc(OC)cc3c(N)c12
inactive: [1]; at 1.2 µM -23% | [1]; at 3.7 µM -13% | [1]; at 11.0 µM 19% | [2]; at 1.2 µM -8% | [2]; at 3.7 µM -14% | [2]; at 11.0 µM -17% | [2]; at 33.0 µM -6% | [2]; at 100.0 µM 54% | [3]; at 1.2 µM 11% | [3]; at 3.7 µM 7% | [3]; at 11.0 µM 30% | [3]; at 33.0 µM 69% | [4]; at 1.2 µM -20% | [4]; at 3.7 µM -20% | [4]; at 11.0 µM -16% | [4]; at 33.0 µM 15% | [5]; at 1.2 µM -3% | [5]; at 3.7 µM -2% | [5]; [17] 13% | [5]; at 11.0 µM 35% | [5]; at 50.0 µM 48.4% | [14]; at 1.2 µM -34% | [14]; at 3.7 µM -29% | [14]; at 11.0 µM -19% | [14]; at 33.0 µM 28% | [7]; [17] -12% | [7]; [18] 48% | [7]; at 50.0 µM 58.4% | [15]; at 1.2 µM 10% | [15]; at 3.7 µM 15% | [15]; at 11.0 µM 22% | [15]; at 33.0 µM 25% | [15]; at 100.0 µM 64% | [8]; [17] 3% | [8]; [18] 33% | [8]; at 50.0 µM 6.25% | [9]; at 1.2 µM -23% | [9]; at 3.7 µM -16% | [9]; [17] -24% | [9]; at 11.0 µM -36% | [9]; at 33.0 µM -17% | [9]; [18] 18% | [9]; at 50.0 µM -0.6% | [9]; at 100.0 µM 64% | [10]; at 1.2 µM 15% | [10]; at 3.7 µM 6% | [10]; at 11.0 µM 10% | [10]; at 33.0 µM 28% | [11]; at 1.2 µM -2% | [11]; at 3.7 µM 4% | [11]; at 11.0 µM 5% | [11]; at 33.0 µM 27% | [12]; at 1.2 µM -8% | [12]; at 3.7 µM -9% | [12]; at 11.0 µM -16% | [12]; at 33.0 µM 10% | [16]; at 1.2 µM 1% | [16]; at 3.7 µM 4% | [16]; at 11.0 µM 7% | [16]; at 33.0 µM 23%
active: [1]; at 33.0 µM 74% | [1]; at 100.0 µM 90% | [3]; at 100.0 µM 79% | [4]; at 100.0 µM 73% | [5]; at 33.0 µM 79% | [5]; [18] 89% | [5]; at 100.0 µM 93% | [14]; at 100.0 µM 88% | [10]; at 100.0 µM 70% | [11]; at 100.0 µM 85% | [12]; at 100.0 µM 82% | [16]; at 100.0 µM 86%

Nc1ccn(C2OC(CO)C3[O][Sn]([c]4ccccc4)([c]4ccccc4)[O]C32)c(=O)n1 (stereo not drawn)
active: [1]; at 100.0 µM 84% | [4]; at 100.0 µM 85% | [5]; at 50.0 µM 95.4% | [5]; at 100.0 µM 84% | [6]; at 50.0 µM 95.5% | [7]; at 50.0 µM 86.2% | [8]; at 50.0 µM 92.1% | [9]; at 50.0 µM 95.9% | [9]; at 100.0 µM 75% | [10]; at 100.0 µM 79% | [11]; at 100.0 µM 70% | [12]; at 100.0 µM 89% | [13]; [18] 87% | [13]; at 50.0 µM 95.2% | [16]; at 100.0 µM 88%
inactive: [1]; at 1.2 µM 3% | [1]; at 3.7 µM 3% | [1]; at 11.0 µM 21% | [1]; at 33.0 µM 46% | [2]; at 1.2 µM -1% | [2]; at 3.7 µM -1% | [2]; at 11.0 µM 1% | [2]; at 33.0 µM 9% | [2]; at 100.0 µM 53% | [3]; at 1.2 µM 1% | [3]; at 3.7 µM -5% | [3]; at 11.0 µM -1% | [3]; at 33.0 µM 6% | [3]; at 100.0 µM 13% | [4]; at 1.2 µM 7% | [4]; at 3.7 µM 3% | [4]; at 11.0 µM -3% | [4]; at 33.0 µM 30% | [5]; at 1.2 µM 4% | [5]; at 3.7 µM -1% | [5]; [17] -5% | [5]; at 11.0 µM 26% | [5]; at 33.0 µM 61% | [5]; [18] 51% | [6]; at 1.2 µM 0% | [6]; at 3.7 µM 3% | [6]; [17] -6% | [6]; at 11.0 µM 4% | [6]; at 33.0 µM 17% | [6]; [18] 34% | [6]; at 100.0 µM 52% | [7]; [17] -12% | [7]; [18] 65% | [15]; at 1.2 µM 1% | [15]; at 3.7 µM -1% | [15]; at 11.0 µM 9% | [15]; at 33.0 µM 11% | [15]; at 100.0 µM 60% | [8]; [17] -26% | [8]; [18] -9% | [9]; at 1.2 µM 1% | [9]; at 3.7 µM 1% | [9]; [17] -18% | [9]; at 11.0 µM 3% | [9]; at 33.0 µM 19% | [9]; [18] 41% | [10]; at 1.2 µM 0% | [10]; at 3.7 µM 0% | [10]; at 11.0 µM 5% | [10]; at 33.0 µM 31% | [11]; at 1.2 µM -1% | [11]; at 3.7 µM 0% | [11]; at 11.0 µM 6% | [11]; at 33.0 µM 33% | [12]; at 1.2 µM 0% | [12]; at 3.7 µM 0% | [12]; at 11.0 µM 9% | [12]; at 33.0 µM 44% | [13]; [17] -22% | [16]; at 1.2 µM 3% | [16]; at 3.7 µM 8% | [16]; at 11.0 µM 27% | [16]; at 33.0 µM 67%

— PubChem BioAssay (NCI)
